PV pol inh: poliovirus RdRp elongation inhibitors, primary screen, biochemical, fluorescence polarization, total intensity; Genome polyprotein (Poliovirus type 1 (strain Mahoney)), P03300; poliovirus polymerase elongation; stronger effect = lower value; % elongation, % (compound at 16.7 µg/mL); 150,000 compounds, 0.66% hits; in the data active = % elongation below about 90%
AID504770: growth inhibition of E. coli YBA685, primary screen, V. cholerae RctB inhibitors | E. coli YBA685 rctB-dependent plasmid, OD600 growth, 3 h; stronger effect = lower value | z-score (concentration not given with the values) | 130,000 compounds, 0.27% hits | AID 504770, 2011; in the data active = z-score below about -2, passing the limit was not always enough
MenB inh: M. tuberculosis MenB inhibitors, primary screen, biochemical, absorbance. 100,000 compounds, 0.43% hits. 1,4-dihydroxy-2-naphthoyl-CoA synthase (Mycobacterium tuberculosis (strain ATCC 25618 / …. MenB enzyme assay, absorbance read-out. AID 540299, 2011. inhibition, % (no concentration beside the values); in the data active = inhibition above about 21%, passing the limit was not always enough
MbtI inh: MbtI salicylate synthase inhibitors, primary screen, biochemical, fluorescence intensity; 100,000 compounds, 0.89% hits; inhibition, % (concentration not given with the values); purified MbtI enzyme, fluorescence intensity read-out; AID 493033, 2011; P9WFX0; in the data active = inhibition mostly above about 56%, no sharp cut-off; inactive = mostly below about 77%
Target sequence (P9WFX0 whole entry, looked up): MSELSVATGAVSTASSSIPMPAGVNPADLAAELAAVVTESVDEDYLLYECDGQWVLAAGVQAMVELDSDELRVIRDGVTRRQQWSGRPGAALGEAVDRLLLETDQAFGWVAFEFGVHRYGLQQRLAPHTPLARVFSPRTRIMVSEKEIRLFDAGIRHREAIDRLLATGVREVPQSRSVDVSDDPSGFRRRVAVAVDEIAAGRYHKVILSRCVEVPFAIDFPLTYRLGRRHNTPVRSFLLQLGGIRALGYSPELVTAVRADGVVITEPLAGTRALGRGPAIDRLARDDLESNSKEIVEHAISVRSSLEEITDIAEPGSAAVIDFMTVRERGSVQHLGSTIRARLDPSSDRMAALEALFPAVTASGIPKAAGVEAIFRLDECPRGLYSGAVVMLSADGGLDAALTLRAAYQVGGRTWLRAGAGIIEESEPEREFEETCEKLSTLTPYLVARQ
A number is an active result. In the library only some 1.5% were active in any assay of this set; here they are far more common.

How did O=C(c1cc2ccccc2o1)N(CC1CCCO1)c1nc2ccccc2s1 (configuration not stated) do in these assays?
PV pol inh: inactive; AID504770: inactive; MenB inh: inactive; MbtI inh: inactive

Results for CCN1C(=O)C2C(c3ccco3)NC(C(=O)OC)(c3ccccc3)C2C1=O (configuration not stated) ?
PV pol inh: inactive; AID504770: inactive; MenB inh: inactive; MbtI inh: inactive

How did CC12C=CC(CO)(O1)C1C(=O)N(c3ccc(Br)cc3)C(=O)C12 (configuration not stated) do in these assays?
PV pol inh: inactive; AID504770: inactive; MenB inh: inactive; MbtI inh: 101.2

How did CO[C@@H]1[C@H](OC(N)=O)C(O)[C@H](Oc2ccc3c(O)c(NC(=O)c4ccc(O)c(CC=C(C)C)c4)c(=O)oc3c2C)OC1(C)C (some centres not stated) do in these assays?
PV pol inh: 101; MenB inh: inactive; MbtI inh: inactive

Results for O=C1c2ccccc2C(=O)C1(O)N1CCOCC1 ?
PV pol inh: 34; AID504770: inactive; MenB inh: inactive; MbtI inh: inactive

What do the screens show for `CSc1nc(Nc2ccc(F)cc2)c(C#N)c(-c2ccccc2)n1`?
PV pol inh: inactive; AID504770: inactive; MenB inh: inactive; MbtI inh: inactive

Results for OCC(O)C(O)C(O)C(O)c1nc2ccccc2[nH]1 (configuration not stated) ?
PV pol inh: 62; AID504770: inactive; MenB inh: inactive; MbtI inh: inactive

What do the screens show for `O=C(NOC(=O)c1cccs1)c1ccccc1`?
PV pol inh: inactive; AID504770: -2.6; MenB inh: inactive; MbtI inh: inactive

What do the screens show for `O=C(Nc1ccccc1)Nc1ccc2nnsc2c1`?
PV pol inh: inactive; AID504770: inactive; MenB inh: inactive; MbtI inh: inactive

Results for O=S(=O)(Nc1ccccc1-c1ccccc1)c1cccs1 ?
PV pol inh: inactive; AID504770: inactive; MenB inh: 52; MbtI inh: inactive

Results for CCOC(=O)c1sc(NC(=O)C2c3ccccc3Oc3ccccc32)c(C#N)c1C ?
PV pol inh: 76.0

How did CC(=O)/C=C(\C)Nc1ccccc1S do in these assays?
PV pol inh: inactive; AID504770: inactive; MenB inh: 28; MbtI inh: inactive

How did O=C(Cc1ccc(Cl)cc1)Nc1ccc2nn(-c3ccccc3)nc2c1 do in these assays?
PV pol inh: inactive

What do the screens show for `Cc1ccc(-c2c(CN3CCN(c4cccc(C(F)(F)F)c4)CC3)csc2C)cc1`?
PV pol inh: 89

Results for Cc1cccc2nc(-c3cc4ccccc4s3)oc(=O)c12 ?
AID504770: inactive

How did CC1=CC(c2ccccc2)=C(C#N)C(=S)C1CC(=O)c1cccs1 (configuration not stated) do in these assays?
PV pol inh: 85.0; AID504770: inactive; MenB inh: inactive

How did Cc1nc(-c2ccc3[nH]c(=O)oc3c2)cs1 do in these assays?
PV pol inh: 74; AID504770: inactive; MenB inh: inactive; MbtI inh: 97

Results for CCc1ccc(NC(=O)C(C)n2nnc3sc(-c4ccccc4)cc3c2=O)cc1 (configuration not stated) ?
PV pol inh: 79.0

How did CCCCNc1nc2ccccc2n1CC(=O)N1CCc2ccccc21 do in these assays?
PV pol inh: inactive; AID504770: inactive; MenB inh: inactive; MbtI inh: inactive

What do the screens show for `CCc1ccccc1Nc1nc(-c2c(C)nc3sccn23)cs1`?
PV pol inh: inactive; AID504770: inactive; MenB inh: inactive; MbtI inh: inactive

Results for CCOC(=O)c1cnc2ccc(OCC)cc2c1NCCN(C)C ?
PV pol inh: inactive; AID504770: inactive; MenB inh: inactive; MbtI inh: inactive

What do the screens show for `N#C/C(=C(/O)C1CC1)c1nc2ccccc2s1`?
PV pol inh: inactive; AID504770: inactive; MbtI inh: 92

What do the screens show for `Cc1cc(NC(=O)CN(C)C2CCCCC2)nc2c1c(=O)oc1ccccc12`?
PV pol inh: inactive; AID504770: inactive; MenB inh: inactive; MbtI inh: inactive

Results for Cc1ccc(CNC(=O)Nc2cn(CC(C)C)c(=O)c3ccccc23)cc1 ?
PV pol inh: 28

Bioassay records as filed in PubChem.
